Assay [1] addresses Thyrotropin receptor (Homo sapiens) (UniProt P16473). The assay can be described thus: qHTS assay to identify small molecule agonists of the thyroid stimulating hormone receptor (TSHR) signaling pathway (AID 1224843; calls by dose curve; further: nearly all actives have a fitted effect of over 45% in size). The method in brief: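 Steps: seed 800 TSHR-HEK293 cells per well; add test compound and hold 30 min at ambient temperature; dispense cAMP-d2 then anti-cAMP cryptate; incubate 1 h at ambient; measure fluorescence intensity.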
On the technique in general: Quantitative high-throughput screening tests each substance at several concentrations.

Assay [2] can be described thus: qHTS assay to identify small molecule agonists of H2AX - cell viability counter screen (AID 1224847; calls by dose curve; further: top concentration of the series differs between compounds; nearly all actives have a fitted effect of over 30% in size). The method in brief: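 Cytotoxicity counter screen in wild-type CHO-K1 cells: a 3 hr compound treatment at 37C across 15 concentrations, followed by CellTiter-Glo luminescence to gauge viable cells.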
Assay [3] in a line: qHTS RealTime-Glo MT Cell Viability Assay in HEK293 cells - 32 hour (AID 1224868). Further: nearly all actives have a fitted effect of over 50% in size. Further: potency means the concentration at half of the fitted maximal effect. The method in brief: (§1)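 HEK293 cells were seeded at 600 cells/well together with NanoLuc luciferase and cell-permeant prosubstrate, preincubated 5 h at 37 C/5% CO2, then given compound in DMSO by pintool. Luminescence from viable-cell prosubstrate reduction was read repeatedly over 40 h.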
Assay [4] in a line: A CellTox Green Cytotoxicity Assay to monitor cytotoxicity in HEK293 cells - 0 hour (AID 1224869). Further: nearly all actives have a fitted effect of over 50% in size. The method in brief: (§2)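 Each value comes from one timepoint of a single continuous run in which HEK293 cells with CellTox Green were exposed to compound for up to 40 h at 37 C, dye fluorescence rising with cell death.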
Assay [5] in a line: qHTS RealTime-Glo MT Cell Viability Assay in HepG2 cells - 40 hour (AID 1224870). Further: nearly all actives have a fitted effect of over 50% in size. In outline:
(§3)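 HepG2 cells (600/well) mixed with RealTime-Glo MT reagent, settled 5 h at 37 C/5% CO2 before compound addition. Nonlytic NanoLuc luminescence from viable-cell prosubstrate reduction read repeatedly during 40 h treatment at 37 C.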

A short description of assay [6]: A CellTox Green Cytotoxicity Assay to monitor cytotoxicity in HEK293 cells - 40 hour (AID 1224871). Further: nearly all actives have a fitted effect of over 45% in size. In outline: as §2
A short description of assay [7]: qHTS RealTime-Glo MT Cell Viability Assay in HEK293 cells - 16 hour (AID 1224872). Further: nearly all actives have a fitted effect of over 50% in size. Further: potency means the concentration at half of the fitted maximal effect. In outline:
as §1

Assay [8] is described as follows: qHTS RealTime-Glo MT Cell Viability Assay in HepG2 cells - 8 hour (AID 1224873). Further: nearly all actives have a fitted effect of over 55% in size. In outline: as §3
Assay [9] in a line: qHTS RealTime-Glo MT Cell Viability Assay in HEK293 cells - 40 hour (AID 1224874). Further: nearly all actives have a fitted effect of over 50% in size. Further: potency means the concentration at half of the fitted maximal effect. The following applies: RealTime-Glo luminescence; max response: stronger effect = lower value. The method in brief:
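qHTS format; HEK293 cells with NanoLuc/prosubstrate reagent, 37 C/5% CO2 for 5 h pre-dosing; compounds 23 nL in DMSO; luminescence at each time point reflects viable cells.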

A short description of assay [10]: A CellTox Green Cytotoxicity Assay to monitor cytotoxicity in HEK293 cells - 24 hour (AID 1224875). Further: series mostly up to about 77 µM; nearly all actives have a fitted effect of over 45% in size. In outline: as §2
A short description of assay [11]: A CellTox Green Cytotoxicity Assay to monitor cytotoxicity in HepG2 cells - 16 hour (AID 1224876). Further: nearly all actives have a fitted effect of over 45% in size. The method in brief:
(§4)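 Continuous culture of HepG2 cells with a membrane-impermeant DNA dye; rising fluorescence marks dead cells. Compound exposure lasted up to 40 h at 37 C, with reads every 8 h from 0 h.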

The nature of assay [12]: qHTS RealTime-Glo MT Cell Viability Assay in HepG2 cells - 32 hour (AID 1224877). Further: nearly all actives have a fitted effect of over 55% in size. In outline: (§5)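 HepG2 cells were seeded at 600 cells/well together with NanoLuc luciferase and a cell-permeant prosubstrate, preincubated 5 h at 37 C/5% CO2, then pin-dosed with compounds in DMSO. Nonlytic luminescence from viable cells was read at each time point.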
Assay [13] is described as follows: A CellTox Green Cytotoxicity Assay to monitor cytotoxicity in HepG2 cells - 24 hour (AID 1224878). Further: nearly all actives have a fitted effect of over 45% in size. In outline:
as §4

A short description of assay [14]: A CellTox Green Cytotoxicity Assay to monitor cytotoxicity in HepG2 cells - 40 hour (AID 1224879). Further: nearly all actives have a fitted effect of over 40% in size. In outline: as §4
A short description of assay [15]: qHTS assay to identify small molecule agonists of H2AX (AID 1224845; active means well fitted activation curve with a large enough effect in the signal ratio in the repeat runs, not every such curve was filed as active; the % refers to the signal ratio). In outline: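 Wild-type CHO-K1 cells, plated overnight, exposed 3hr at 37C to 15 concentrations (0.76% DMSO final). Lysed, then HTRF anti-pH2AX (S139) cryptate and anti-H2AX-d2 antibodies, 24 hr room temperature; 665/620 nm emission read.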
Assay [16] is described as follows: qHTS RealTime-Glo MT Cell Viability Assay in HepG2 cells - 24 hour (AID 1224867). Further: nearly all actives have a fitted effect of over 50% in size. In outline: as §5
Assay [17] can be described thus: qHTS assay to identify small molecule agonists of the hypoxia (HIF-1) signaling pathway - cell viability counter screen (AID 1224844; calls by dose curve; further: nearly all actives have a fitted effect of over 50% in size). The method in brief: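 Luminescent ATP content (CellTiter-Glo, 30 min, room temperature) served as the viability measure in HRE-bla ME-180 cells exposed to compounds for 17 hrs in low-serum medium (0.5% dialyzed FBS).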
Assay [18] in a line: qHTS assay to identify small molecule agonists of the hypoxia (HIF-1) signaling pathway (AID 1224846; active means well fitted activation curve with a large enough effect in the signal ratio in the repeat runs, not every such curve was filed as active; the % refers to the signal ratio). The method in brief: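 Measured by blue/green FRET after loading CCF4-AM: beta-lactamase expressed from a hypoxia response element in ME-180 cells. Test agents were delivered in DMSO and left 17 hrs; cells had been plated 5 hrs earlier in low-serum (0.5% dialyzed FBS) medium.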

The nature of assay [19]: qHTS assay to identify small molecule antagonists of the estrogen related receptor (ERR) signaling pathway from Tox21 library (AID 1224848). Further: nearly all actives have a fitted effect of over 50% in size. Further: potency means the concentration at half of the fitted maximal effect. In outline: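 Luminescent reporter read-out (ONE-Glo) from NTP's ERR cell line after 18 h treatment at 37 C with DMSO-dissolved Tox21 compounds; cells pre-plated 6 h beforehand at 2,000 per well.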

Molecules are shown by their SMILES. A number with no mark means an inactive call. Results filed as inconclusive are left out. Activity calls are given as the source filed them. Unless noted, the call rests on the fitted dose curve; in most records, active means well fitted curve in the direction sought with a large enough effect in the repeat runs; inconclusive means weak or mixed curves; inactive means no such curve, though single readings can be large; an effect the other way counts as inactive or inconclusive.
On the % scale 0 is the no-effect control and ±100 the full control effect.

Thyrotropin receptor (Homo sapiens), sequence (P16473 whole entry, looked up): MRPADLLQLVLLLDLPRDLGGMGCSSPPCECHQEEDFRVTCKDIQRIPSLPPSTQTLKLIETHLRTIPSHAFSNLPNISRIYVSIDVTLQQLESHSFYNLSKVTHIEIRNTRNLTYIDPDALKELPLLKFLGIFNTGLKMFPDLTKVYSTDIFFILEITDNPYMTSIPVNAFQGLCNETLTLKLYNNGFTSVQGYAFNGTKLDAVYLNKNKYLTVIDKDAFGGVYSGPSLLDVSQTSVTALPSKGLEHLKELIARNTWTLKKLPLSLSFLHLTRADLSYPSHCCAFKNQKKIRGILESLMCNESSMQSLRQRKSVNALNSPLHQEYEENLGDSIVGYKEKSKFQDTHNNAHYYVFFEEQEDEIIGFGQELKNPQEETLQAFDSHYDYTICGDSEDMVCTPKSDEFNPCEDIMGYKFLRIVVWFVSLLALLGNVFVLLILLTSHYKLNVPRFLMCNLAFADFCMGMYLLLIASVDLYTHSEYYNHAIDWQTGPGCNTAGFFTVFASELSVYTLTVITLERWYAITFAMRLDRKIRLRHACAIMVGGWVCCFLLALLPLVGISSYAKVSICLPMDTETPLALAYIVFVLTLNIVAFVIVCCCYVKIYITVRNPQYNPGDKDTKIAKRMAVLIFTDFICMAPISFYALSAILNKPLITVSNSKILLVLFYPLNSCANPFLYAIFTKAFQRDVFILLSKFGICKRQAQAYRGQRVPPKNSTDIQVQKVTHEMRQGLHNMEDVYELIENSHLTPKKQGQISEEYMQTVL

As for `CCCCCCCCCCCSCC(=O)O`, the Potency entry in assay [1], in assay [2], in [3], in [4], in assay [5] and in assay [6] was “inactive” throughout. Further, the Potency entry in [7], in assay [8], in assay [10], in [11], in assay [12] and in [13] was “inactive” each time. Moreover, the Potency entry in assay [14] was “inactive”. For the same molecule, the max response in assay [9] was 2.44%.

Regarding `CC(C)(C)NCC(O)COc1cccc2c1C[C@H](O)[C@H](O)C2` (some centres undefined), the Potency entry in [1], in assay [15], in assay [2], in assay [16], in assay [3] and in assay [4] was “inactive” each time. Besides, the Potency entry in assay [5], in [6], in assay [7], in [8], in assay [10] and in assay [11] was “inactive” throughout. For the same molecule, the Potency result in assay [12], in [13] and in assay [14] was “inactive” each time. The max response in assay [9] is 4.53%.

For the molecule `CC(CO)(CO)C(=O)O`, the Potency entry in assay [17], in assay [15], in assay [2], in assay [19], in assay [16] and in assay [4] was “inactive” each time. Moreover, the Potency entry in assay [5], in [7], in assay [8], in assay [10], in assay [11] and in [12] was “inactive” in each case. Further, the Potency result in assay [13] and in assay [14] was “inactive” throughout. Also, in assay [18], the molecule was called inactive. Besides, the max response in [9] is 0.0251%.

Regarding `Nc1ccc(N=Nc2ccc(N)cc2)cc1`, the Potency result in assay [1], in assay [2], in [16], in assay [3], in assay [4] and in [5] was “inactive” in each case. The Potency entry in [6], in [7], in [8], in assay [10], in [11] and in [12] was “inactive” each time. Besides, the Potency result in assay [13] and in assay [14] was “inactive” throughout. Besides, the outcome in assay [18] was inactive. In assay [9], the max response was -7.32%.

In the case of `CC(C)C(O)C(C)(C)CO` (centres undefined), the Potency result in assay [1], in assay [2], in assay [16], in assay [4], in assay [5] and in assay [8] was “inactive” throughout. In addition, the Potency entry in [10], in assay [12], in assay [13] and in assay [14] was “inactive” in each case. The molecule was called inactive in assay [18]. Besides, the Potency in assay [19] was 891 nM (active); in assay [3], 801 nM (active); in assay [7], 899 nM (active); in [9], 899 nM (active).

Take `Cc1ccc(NC(=O)N(C)C)cc1NC(=O)N(C)C`: the Potency result in assay [1], in assay [15], in assay [2], in [3], in [4] and in [5] was “inactive” in each case. Also, the Potency result in [7], in [8], in [10], in assay [11], in [12] and in assay [13] was “inactive” in each case. For the same molecule, in assay [14], the Potency entry is “inactive”. Also, the max response in assay [9] was -1.73%.

With `COc1cc(S(=O)(=O)Nc2ccccc2)c(OC)cc1N`, the Potency entry in assay [1], in [2], in assay [3], in assay [4], in [5] and in [6] was “inactive” each time. The Potency result in [7], in assay [10], in assay [11], in assay [12], in assay [13] and in assay [14] was “inactive” throughout. Further, the max response in assay [9] was -20.8%.

As for `CC(=O)C(C)=O`, the Potency entry in assay [1], in assay [15], in [2], in assay [16], in assay [3] and in assay [4] was “inactive” throughout. The Potency entry in assay [5], in assay [6], in assay [7], in assay [8], in assay [10] and in [11] was “inactive” each time. In addition, the Potency entry in assay [12] and in [13] was “inactive” each time. In addition, the max response in assay [9] was 13.9%.

The record behind these values is PubChem BioAssay (Tox21).
